# From PubChem
# Sampled rows, rich in hits. Any-hit rate of the full collection: about 7.5%.
# FLuc counter = qHTS profiling assay for firefly luciferase inhibitor/activator using purifed enzyme and Km concentrations of substrates (counterscreen for miR-21 project). Luciferin 4-monooxygenase (Photinus pyralis), P08659. purified FLuc, Km substrates, luminescence inhibition. Potency, µM (top dose mostly 57.5 µM), for the others: at the highest dose activity change, negative = inhibition, usual class: inhibitors. 6.9% of 360,000 active;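 note: plate controls were vehicle for no effect and reference inhibitor for full effect; nearly all actives have a fitted effect of over 55% in size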
# Target sequence (P08659 whole entry, looked up): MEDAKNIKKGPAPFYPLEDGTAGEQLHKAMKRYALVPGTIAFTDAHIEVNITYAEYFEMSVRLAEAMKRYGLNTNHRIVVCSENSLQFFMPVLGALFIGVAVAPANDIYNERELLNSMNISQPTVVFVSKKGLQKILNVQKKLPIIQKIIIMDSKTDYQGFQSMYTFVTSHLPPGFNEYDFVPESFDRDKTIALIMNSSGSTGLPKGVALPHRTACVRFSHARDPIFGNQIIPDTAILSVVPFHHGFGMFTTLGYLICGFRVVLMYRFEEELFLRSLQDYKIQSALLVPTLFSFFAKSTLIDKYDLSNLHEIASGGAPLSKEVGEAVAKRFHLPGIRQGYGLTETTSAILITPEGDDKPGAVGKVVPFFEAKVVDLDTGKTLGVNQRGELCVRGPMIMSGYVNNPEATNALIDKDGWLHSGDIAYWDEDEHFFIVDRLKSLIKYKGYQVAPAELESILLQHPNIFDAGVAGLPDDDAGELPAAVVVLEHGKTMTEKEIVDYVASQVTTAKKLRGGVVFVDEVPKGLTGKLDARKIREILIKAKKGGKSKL
#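 Purified P. pyralis luciferase (10nM final) with 10uM D-luciferin and 10uM ATP (Km levels) in 50mM Tris acetate pH 7.5, 10mM Mg acetate, 0.01% Tween-20, 0.05% BSA; qHTS 6-point titration, ~60 µM downward; luminescence read.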
# SMN2 splice enh = qHTS Assay for Enhancers of SMN2 Splice Variant Expression. 2.8% of 210,000 active. Potency, µM (titrated, usually from 46.1 µM), for the others: at the top dose activity change, positive = activation, most hits filed as activators. HEK293 SMN2-luciferase splicing reporter, luminescence, 30-36 h; note: % of control where 0% means no effect; nearly all actives have a fitted effect of over 55% in size
#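 qHTS luciferase splicing reporter: luminescence rises when SMN2 exon 7 is included in transfected HEK293 cells. Compound exposure lasted 30-36 h at 37C, with 4.5 mM final sodium butyrate as control, followed by a ONE-Glo read.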
# Rab9 promoter act = qHTS Assay for Rab9 Promoter Activators; Huh7 Rab9 promoter-luciferase reporter, luminescence, 24 h; Potency, µM (top dose mostly 9.22 µM), for inactives: top-dose activation, negative = inhibition, hits mostly activators; 2.8% of 320,000 active; note: % of control where 0% means no effect; nearly all actives have a fitted effect of over 60% in size
#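 Huh7 cells stably carrying Rab9 promoter–luciferase reporter, plated 1500 cells/well, compound added after 2 h and incubated 24 h at 37 °C; luciferase luminescence then read after 10 min with detection reagent.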
# Luc counter = Counterscreen for Luciferase (Kinase-Glo TM) Inhibition; Potency, µM (titrated, usually from 38.3 µM), for inactives: top-dose activity change, negative = inhibition, actives largely listed as inhibitors; Kinase-Glo luciferase, ATP luminescence, 8 min; Luciferin 4-monooxygenase (Photuris pensylvanica), Q27757; 0.28% of 200,000 active; note: % is set by controls: 0 for no effect and ±100 for the full control effect; nearly all actives have a fitted effect of over 60% in size
#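 Inhibition of Kinase-Glo luciferase light generation was assessed at 10 uM ATP in pH 7.2 imidazole buffer, with luminescence measured after eight minutes at ambient temperature.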
# NPC1 promoter act = qHTS Assay for NPC1 Promoter Activators; Huh7 NPC1 promoter luciferase reporter, 24 h; Potency, µM (titrated, usually from 9.22 µM), without a hit: top-dose activation, most hits filed as activators; AID 485313, 2010; 2.4% of 320,000 active; note: % of control where 0% means no effect; nearly all actives have a fitted effect of over 60% in size
#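 Luciferase expression driven by the NPC1 promoter was measured in stably transfected Huh7 cells after a 24 h compound incubation, using a luciferase reagent and a luminescence read.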
# ELG1 genotox = qHTS screen for small molecules that induce genotoxicity in human embryonic kidney (HEK293T) cells expressing luciferase-tagged ELG1. HEK293T ELG1-luciferase reporter, luminescence, 16 h. 1.3% of 330,000 active. Potency, µM (series often up to 46 µM), without a hit: top-dose activity change, positive = activation, actives largely listed as activators; note: % of control where 0% means no effect; nearly all actives have a fitted effect of over 60% in size
#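 After overnight (16 hr) compound treatment at 37 °C, ELG1-luciferase HEK293T cells were lysed with ONE-Glo; luminescence quantified 30 min later at room temperature.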
# The depositor's hits bear a star; ? = inconclusive; . = no result shown; [ ] = dose if it differs, or a comment. Calls come from the whole dose curve; as a rule, active = well fitted curve in the direction sought with a large enough effect; inconclusive = small, poorly fitted or top-dose-only effect, or another doubt; inactive = no such curve, though single readings can be large; an effect the other way counts as inactive or inconclusive. Potency is the fitted concentration of half-maximal effect.
SMILES,FLuc counter,SMN2 splice enh,Rab9 promoter act,Luc counter,NPC1 promoter act,ELG1 genotox
CCOc1ccc(-c2cc(C(=O)NCCCN3CCCC3)c3ccccc3n2)cc1,12µM*,.,1%,.,2%,13%
Cc1ccc(S(=O)(=O)N2CCN(C(=O)C(C)Cn3cncn3)CC2)cc1 (stereo not given),2%,.,-8%,.,-9%,0%
O=C(CSc1nnc(SCc2ccccc2)s1)N/N=C/C=C\c1ccco1,?,-4%,-7%,-1%,-2%,-2%
Cc1cc(N)n2nc(-c3ccccc3)cc2n1,1.1µM*,7.9µM*,0.5µM*,13µM*,?,9.2µM*
Cc1ccc(-c2cc(N)n[nH]2)cc1,?,?,3%,-5%,5%,0%
Cc1nnc(SCc2ccc(C(=O)O)cc2)s1,2%,-8%,18%,-1%,-1%,-1%
COc1ccc(Cn2c(-c3ccco3)nc3oc4cc(OC)ccc4c(=O)c3c2=O)cc1,?,4%,4µM*,-9%,3.2µM*,?
O=c1c2sc3ccccc3c2n(Cc2cccc(C(F)(F)F)c2)c(=O)n1Cc1ccco1,1%,-10%,.,.,.,.
Cc1nc2ccccc2c2c1C(=O)N(c1cccc(C(=O)O)c1)C2=O,-18%,17%,-4%,9%,1%,4%
COc1c(O)ccc(/C=N\NC(=O)c2ccc3c(c2)OCO3)c1[N+](=O)[O-],15µM*,.,0%,.,4%,13%
CCC(C)NC(=O)Cn1c(=O)n(-c2ccc(OC)c(OC)c2)c(=O)c2ccccc21 (stereo not given),-2%,0%,.,.,.,.
COc1ccccc1NC(=O)c1sc2nc3c(cc2c1N)CCCCCC3,-11%,-5%,.,.,.,.
COc1cc2ccccc2cc1C(=O)Nc1ccc(N2CCN(C(=O)C(C)C)CC2)cc1,-8%,.,-1%,.,2%,-13%
O=C(c1cc(-c2ccccc2O)on1)N1CCCCCC1,11µM*,.,?,.,?,23µM*
C/C(=N\NC(=O)c1cc2ccccc2cc1O)c1ccc2c(c1)OCO2,9.5µM*,15%,25%,-9%,21%,10%
Nn1c(SCc2ccccc2)nc2ccccc21,19µM*,.,3.2µM*,.,1.8µM*,?
CN(C)c1ccc(/C=C/C(=O)c2cccnc2)cc1,3µM*,.,-1%,.,-3%,0%
CNC(=O)[C@H](C)[C@H]1C[C@]1(C)[C@H](NC(=O)OCc1ccccc1)c1ccccc1,.,-4%,.,-2%,.,.
CN(CC(=O)Nc1ccccc1Cl)C(=O)c1ccc(N2C(=O)CCC2=O)cc1,2%,.,1%,.,-2%,-1%
O=S(=O)(c1ccc2[nH]c3c(c2c1)CCCCC3)N1CCN(c2cccc(Cl)c2)CC1,0%,.,.,.,.,.
CCCCc1nnc(NC(=O)C2CC(=O)N(Cc3ccccc3)C2)s1 (stereo not given),0%,.,-7%,.,-8%,1%
O=C(C[C@H]1C[C@H](C(=O)N2CCCCC2)[C@@]2(CCc3ccccc3)c3[nH]c4ccc(Cl)cc4c3CCN2C1=O)NCCN1CCOCC1,.,.,.,.,.,6%
COc1ccc(OC)c(NC(=O)NCc2cccnc2)c1,5%,.,3%,.,-3%,0%
Cc1cccc(OCC(=O)Nc2ccc(-c3nc4cc(C)ccc4o3)c(O)c2)c1,-13%,26%,.,.,.,.
Cc1nc2nc(-c3ccccc3)[nH]n2c(=O)c1Cc1ccccc1,19µM*,13µM*,21%,-5%,25%,9%
SMILES,FLuc counter,SMN2 splice enh,Rab9 promoter act,Luc counter,NPC1 promoter act,ELG1 genotox
Nc1c(C(=O)CSc2n[nH]c(-c3ccccc3)n2)c(=O)[nH]c(=O)n1C1CC1,-4%,.,1%,.,-1%,-1%
COc1ccc(NC(=O)CSc2nnnn2C)cc1,1%,.,-4%,-4%,-1%,0%
O=C(N/N=C/c1cccc2ccccc12)c1ccc(CN2CCOCC2)cc1,17µM*,.,1%,.,-4%,-8%
Cc1ccc(C(=O)NCCC(=O)N2CCOCC2)cc1,11µM*,.,2.5µM*,.,1.6µM*,13µM*
O=C(NC1=NCCS1)c1cccc(NC(=O)c2ccco2)c1,?,3%,2%,-1%,11%,0%
Cc1cc(C(=O)CSc2nc(N)cc(N)n2)c(C)n1-c1cccc(F)c1,24µM*,-37%,-5%,-1%,3%,-2%
O=C(Nc1ccccc1-c1nc2ccccc2s1)c1cccnc1,4%,2%,-8%,5%,-3%,-2%
N/C(=N\N=C\c1ccc([N+](=O)[O-])cc1)c1nonc1N,?,.,1.4µM*,.,1.6µM*,5.2µM*
CC(=O)Nc1cc(-c2nc3cc(Cl)ccc3o2)ccc1C,-18%,.,.,.,.,.
Cc1nn2c(=O)cc(COC(=O)c3ccc(NC(=O)COc4ccccc4F)cc3)nc2s1,1%,.,.,.,.,.
C=CCNc1oc(/C=C/c2ccccc2)nc1C#N,4.8µM*,11µM*,2.2µM*,-1%,2.5µM*,?
COc1ccc(-c2nc3ccccc3s2)cc1NC(=O)c1ccccc1OC,11µM*,?,.,.,.,.
CCN(CC)c1ccc(-n2c(O)c(C=C3N=c4ccccc4=N3)sc2=S)cc1,-1%,18%,0%,-3%,0%,3%
COC(=O)c1c(NC(=O)C2CC2)sc(C(=O)Nc2ccccc2)c1C,?,1.1µM*,?,-2%,?,11%
Cn1c2ccccc2c(=O)c2cc(C#Cc3ccc(N)cc3)ccc21,6µM*,.,?,.,?,6%
CCOc1ccccc1CNc1ncnc2c1nc1n2CCCC1,-7%,.,.,.,.,.
O=c1c(-c2ccc(F)cc2)coc2cc(O)ccc12,13µM*,78%,3.5µM*,?,3.2µM*,?
COc1cccc(C(=O)Nc2nnc(SCC(=O)NC3CC3)s2)c1,5.4µM*,.,?,.,?,?
CC(=O)N(/N=C1\Sc2ccccc2C1=O)c1cccc(C)c1,11µM*,5.6µM*,14%,?,?,?
CN=c1scc(-c2ccc(F)cc2)n1/N=C/c1ccc(O)c(O)c1,0.67µM*,?,15%,-19%,-44%,-7%
NC(=O)C/C=C\CC(N)=O,.,-13%[9.22 µM],.,-11%[7.66 µM],.,.
COc1ccc(CNc2ccc(C)c(C)c2)cc1,15µM*,25%,?,1%,?,?
